Common to all, as to conditions: Compound concentration 20.0 uM, Protein concentration 2.0 uM, Result type QC Liability
The target of test [1] is Tyrosine-protein kinase ABL1 (Homo sapiens) (UniProt P00519).
In test [2] the target is Cyclin-dependent kinase 2 (Homo sapiens) (UniProt P24941).
For test [3], the target named is Casein kinase I isoform delta (Homo sapiens) (UniProt P48730).
Test [4] has as its target Glycogen synthase kinase-3 beta (Homo sapiens) (UniProt P49841).
The target in test [5] is Mitogen-activated protein kinase 1 (Homo sapiens) (UniProt P28482).
Sequence of Mitogen-activated protein kinase 1 (Homo sapiens) (P28482 whole entry): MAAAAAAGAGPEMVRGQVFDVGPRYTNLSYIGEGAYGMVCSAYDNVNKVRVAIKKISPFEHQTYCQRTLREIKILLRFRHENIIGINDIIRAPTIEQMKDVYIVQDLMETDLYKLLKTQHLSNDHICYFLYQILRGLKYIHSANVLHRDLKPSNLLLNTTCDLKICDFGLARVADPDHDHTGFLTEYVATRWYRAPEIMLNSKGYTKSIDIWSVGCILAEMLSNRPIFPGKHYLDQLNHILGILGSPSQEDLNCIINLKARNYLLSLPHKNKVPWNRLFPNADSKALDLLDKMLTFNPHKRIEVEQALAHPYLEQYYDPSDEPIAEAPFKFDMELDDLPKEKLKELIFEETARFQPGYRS
Test [6] deals with T1, Aurora kinase A (Homo sapiens) (UniProt O14965).
T1 sequence (whole entry): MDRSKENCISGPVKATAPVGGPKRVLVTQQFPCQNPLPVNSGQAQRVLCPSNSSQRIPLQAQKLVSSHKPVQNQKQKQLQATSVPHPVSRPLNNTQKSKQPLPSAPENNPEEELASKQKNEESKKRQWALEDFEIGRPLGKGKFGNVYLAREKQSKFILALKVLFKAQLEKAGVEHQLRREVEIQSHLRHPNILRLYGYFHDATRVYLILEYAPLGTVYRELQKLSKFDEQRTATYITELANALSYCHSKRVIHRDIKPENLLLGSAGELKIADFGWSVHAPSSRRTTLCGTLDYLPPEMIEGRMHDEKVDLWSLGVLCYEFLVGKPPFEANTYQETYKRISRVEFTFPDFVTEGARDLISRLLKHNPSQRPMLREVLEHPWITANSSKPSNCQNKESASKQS

Data on 25 compounds can be found in ChEMBL document CHEMBL5308504, “Tm Shift (DSF) assay results for EUbOPEN Chemogenomics Library” (2023).

Each structure is given as a SMILES string. Where “and” joins values, the source holds several entries; their conditions need not be identical. Equal values may be shown once.

Sequence of Tyrosine-protein kinase ABL1 (Homo sapiens) (P00519 whole entry): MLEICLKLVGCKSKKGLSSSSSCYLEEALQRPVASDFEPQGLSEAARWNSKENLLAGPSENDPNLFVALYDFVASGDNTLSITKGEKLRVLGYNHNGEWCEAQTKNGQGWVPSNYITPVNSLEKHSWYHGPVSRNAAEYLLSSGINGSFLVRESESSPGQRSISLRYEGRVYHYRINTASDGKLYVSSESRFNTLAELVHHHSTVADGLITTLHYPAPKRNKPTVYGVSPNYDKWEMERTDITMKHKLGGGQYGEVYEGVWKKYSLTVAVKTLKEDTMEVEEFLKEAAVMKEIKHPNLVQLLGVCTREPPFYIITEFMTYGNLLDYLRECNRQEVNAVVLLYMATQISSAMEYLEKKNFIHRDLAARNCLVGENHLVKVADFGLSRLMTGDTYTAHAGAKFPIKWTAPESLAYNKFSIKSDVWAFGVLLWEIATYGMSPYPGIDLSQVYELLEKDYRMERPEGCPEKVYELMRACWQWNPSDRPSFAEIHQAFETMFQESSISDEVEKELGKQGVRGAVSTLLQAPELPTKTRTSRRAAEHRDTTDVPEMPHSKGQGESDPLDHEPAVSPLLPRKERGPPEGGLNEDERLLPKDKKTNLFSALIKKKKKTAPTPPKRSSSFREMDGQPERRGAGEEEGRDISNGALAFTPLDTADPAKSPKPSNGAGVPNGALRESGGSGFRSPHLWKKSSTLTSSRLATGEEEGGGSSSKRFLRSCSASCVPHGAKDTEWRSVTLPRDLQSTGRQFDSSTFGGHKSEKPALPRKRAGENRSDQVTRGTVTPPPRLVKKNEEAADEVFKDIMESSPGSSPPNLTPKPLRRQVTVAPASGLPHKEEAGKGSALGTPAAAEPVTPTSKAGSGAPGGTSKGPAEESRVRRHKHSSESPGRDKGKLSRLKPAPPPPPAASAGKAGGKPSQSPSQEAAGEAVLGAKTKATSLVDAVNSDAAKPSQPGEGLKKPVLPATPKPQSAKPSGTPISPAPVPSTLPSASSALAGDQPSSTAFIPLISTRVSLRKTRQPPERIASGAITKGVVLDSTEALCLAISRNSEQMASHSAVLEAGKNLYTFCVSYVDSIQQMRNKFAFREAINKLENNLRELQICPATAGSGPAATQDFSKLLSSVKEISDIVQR
Sequence of Glycogen synthase kinase-3 beta (Homo sapiens) (P49841 whole entry, looked up): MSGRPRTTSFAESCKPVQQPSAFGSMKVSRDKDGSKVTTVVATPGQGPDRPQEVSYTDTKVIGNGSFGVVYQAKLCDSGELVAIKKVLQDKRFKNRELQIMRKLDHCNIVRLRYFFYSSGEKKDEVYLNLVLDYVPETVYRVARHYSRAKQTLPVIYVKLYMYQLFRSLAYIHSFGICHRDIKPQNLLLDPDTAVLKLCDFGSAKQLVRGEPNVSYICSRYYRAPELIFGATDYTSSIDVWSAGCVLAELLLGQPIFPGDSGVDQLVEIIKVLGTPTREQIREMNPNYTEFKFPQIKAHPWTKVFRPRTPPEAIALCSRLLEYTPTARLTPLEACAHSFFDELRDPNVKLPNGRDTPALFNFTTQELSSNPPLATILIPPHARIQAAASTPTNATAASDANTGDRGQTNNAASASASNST
Sequence of Casein kinase I isoform delta (Homo sapiens) (P48730 whole entry, looked up, canonical isoform): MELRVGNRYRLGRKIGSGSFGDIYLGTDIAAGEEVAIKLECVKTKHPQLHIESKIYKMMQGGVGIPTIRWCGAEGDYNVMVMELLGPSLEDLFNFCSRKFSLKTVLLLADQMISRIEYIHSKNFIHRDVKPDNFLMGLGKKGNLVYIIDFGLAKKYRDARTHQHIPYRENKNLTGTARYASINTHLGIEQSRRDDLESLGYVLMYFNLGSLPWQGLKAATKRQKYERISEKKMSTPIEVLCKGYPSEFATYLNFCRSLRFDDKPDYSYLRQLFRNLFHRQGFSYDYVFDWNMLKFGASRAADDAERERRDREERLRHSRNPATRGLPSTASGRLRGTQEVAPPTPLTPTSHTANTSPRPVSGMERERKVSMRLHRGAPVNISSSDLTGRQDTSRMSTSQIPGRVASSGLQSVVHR

As usually defined, the ΔTm is the shift of the melting midpoint relative to a reference. Turning to `COCCNC1CCC(Nc2cc(-c3csc(NCC4(C#N)CCOCC4)n3)c(Cl)cn2)CC1` (stereo not given), the ΔTm in test [1] was determined as 0.32 °C; in test [2], 1.7 °C; in test [3], 2.18 °C; in test [4], 6.51 °C; in test [5] it was 0.43 °C; in test [6], 1.44 °C.
`Cn1cnc(Cn2ccc3ccc(CNCc4[nH]c5ccccc5c4[C@H]4NC(=O)c5ccc(O)cc54)cc32)c1`: the ΔTm was 0.28 °C in test [1]; -0.58 °C in test [2]; 0.32 °C in test [3]; -0.76 °C in test [4]; 0.91 °C in test [5]; 0.59 °C in test [6].
With `COCCN1CCN(CCn2ccc(Nc3ncc4c(n3)-c3c(nn(C)c3-c3ccccc3)C[C@H]4C)n2)CC1`, the ΔTm was 2.08 °C in test [1]; 3.1 °C in test [2]; 5.97 °C in test [3]; 0.86 °C in test [4]; 1.18 °C in test [5]; 2.79 °C in test [6].
Consider `CN[C@@H](C)C(=O)N[C@H](C(=O)N1CCC[C@H]1C(=O)N[C@H]1c2ccccc2C[C@H]1OCC#CC#CCO[C@@H]1Cc2ccccc2[C@@H]1NC(=O)[C@@H]1CCCN1C(=O)[C@@H](NC(=O)[C@H](C)NC)C1CCCCC1)C1CCCCC1`, for which the ΔTm in test [1] was 0.18 °C; in test [2], -0.48 °C; in test [3] it was 0.49 °C; in test [4], -1.17 °C; in test [5], 0.11 °C; in test [6], -1.88 °C.
Turning to `CCNC(=O)c1ccc2c(c1)NC(=O)/C2=C(\Nc1ccc(CN(C)C)cc1)c1ccccc1`, the ΔTm in test [1] is 3.61 °C and 1.55 °C; in test [2], 0.83 °C and 0.42 °C; in test [3], 0.37 °C and -0.02 °C; in test [4] it was 0.19 °C and -0.61 °C; in test [5], 0.2 °C and 0.17 °C; in test [6] it was 1.4 °C and 0 °C.
Consider `Cc1cc2nc(N3CCC(C(=O)NC4CCCC4)CC3)n(C(C)C)c2cc1C`, for which the ΔTm in test [1] came to 0.22 °C; in test [2] it was 0.23 °C; in test [3] it was 0.04 °C; in test [4], 0.31 °C; in test [5], 0 °C; in test [6], 0.01 °C.
Consider `CCN(C(=O)CO)[C@H]1CN(/C(=N\C#N)Nc2cccc(OC(F)F)c2)N=C1c1ccc(Cl)c(Cl)c1`, for which the ΔTm in test [1] was 0.46 °C; in test [2], 0.22 °C; in test [3], 0.23 °C; in test [4], 2.8 °C; in test [5] it was -0.24 °C; in test [6] it was 0.87 °C.
Consider `O=C(Nc1snnc1C(=O)Nc1ccc(N2CCCC2)cc1)c1cncc(C(F)(F)F)c1`, for which the ΔTm in test [1] was 0.66 °C; in test [2], 0.59 °C; in test [3] it was 1.04 °C; in test [4], -1.38 °C; in test [5] it was 0.03 °C; in test [6], -0.75 °C.
As to `CCOC(=O)C1Cc2ccccc2CN1C(=O)c1ccc(SC)s1` (stereo not given), the ΔTm was 0.02 °C in test [1]; 0.34 °C in test [2]; 0.34 °C in test [3]; -1.03 °C in test [4]; 0 °C in test [5]; -1.2 °C in test [6].
As for `COc1cc(-c2cn[nH]c2)ccc1C(=O)Nc1ccc2c(c1)CCNCC2`, the ΔTm in test [1] was 0.96 °C; in test [2] it was 0.47 °C; in test [3] it was 0.7 °C; in test [4], -0.7 °C; in test [5] it was 0.38 °C; in test [6], 0.13 °C.
As for `COc1ccc(S(=O)(=O)N2CCOCC2)cc1Nc1ccc2c(n1)N(C1CCN(C)CC1)[C@H](C)C(=O)N2C`, the ΔTm in test [1] was -0.01 °C; in test [2], 0.43 °C; in test [3], 0.44 °C; in test [4], 0.08 °C; in test [5], 0.18 °C; in test [6], 0 °C.
Take `CCC(=O)N[C@@H]1CC[C@H](C(=O)N(C)c2ccc(-c3nc4ccccc4o3)cc2)C1`: the ΔTm in test [1] was 0.73 °C; in test [2], 0.64 °C; in test [3] it was 0.6 °C; in test [4] it was -0.1 °C; in test [5], 0.12 °C; in test [6], 0.03 °C.
For `Cc1nccn1-c1ccc(Sc2cccc(C3(C(N)=O)CCOCC3)c2)cc1`, the ΔTm is -0.23 °C in test [1]; 0.53 °C in test [2]; -0.21 °C in test [3]; 0.36 °C in test [4]; 0.38 °C in test [5]; -0.31 °C in test [6].
For `CCCS(=O)(=O)Nc1ccc(F)c(Nc2ncnc3cnc(-n4cnc(C)c4)nc23)c1F`, the ΔTm in test [1] was 1.19 °C; in test [2], 1.1 °C; in test [3] it was 0.17 °C; in test [4] it was 0.89 °C; in test [5] it was 0.39 °C; in test [6], -0.24 °C.
For `CCCN1CCC(C#N)(NC(=O)[C@H](CC(C)(C)C)NC(=O)N2CCOCC2)CC1`, the ΔTm was -0.4 °C in test [1]; 1.07 °C in test [2]; 0.1 °C in test [3]; -0.32 °C in test [4]; -0.1 °C in test [5]; -0.11 °C in test [6].
`O=C(Nc1ccnc(NC(=O)C2CC2)c1)c1c(Cl)cccc1Cl`: the ΔTm in test [1] was 5.46 °C; in test [2], 6.9 °C; in test [3], 0.54 °C; in test [4], 6.06 °C; in test [5], 0.23 °C; in test [6], 4.28 °C.
On to `CN(C)CC#Cc1ccc2[nH]c3c(c2c1)-c1nc(N)ncc1CCC3`, for which the ΔTm in test [1] was 0.75 °C; in test [2], -0.08 °C; in test [3], 3.05 °C; in test [4], 0.06 °C; in test [5], 0.46 °C; in test [6], 1.23 °C.
Turning to `O=C(O)c1cccc(C2=C(c3cc(Cl)ccc3OCc3ccc(F)cc3F)CCC2)n1`, the ΔTm in test [1] is -0.85 °C; in test [2], -1.05 °C; in test [3], -0.59 °C; in test [4], 0 °C; in test [5] it was -0.17 °C; in test [6], -0.7 °C.
Consider `C=C(F)C(=O)N1CCN(c2nc(OC[C@@H]3CCCN3C)nc3c2CCN(c2cccc4cccc(Cl)c24)C3)C[C@@H]1CC#N`, for which the ΔTm in test [1] was -0.03 °C; in test [2], 0.01 °C; in test [3], 0.31 °C; in test [4], 0.36 °C; in test [5] it was 0.14 °C; in test [6] it was -0.49 °C.
Turning to `CNc1nc(-c2ccc3c(N)n[nH]c3c2)cc(N2C[C@@H](C(=O)NC3CCCCC3)CC[C@H]2C)n1`, the ΔTm is 0.49 °C in test [1]; -0.54 °C in test [2]; 0.18 °C in test [3]; 0.25 °C in test [4]; 0.38 °C in test [5]; 2.89 °C in test [6].
`CNc1oc(-c2cccc3ccccc23)nc1C#N`: the ΔTm in test [1] was 0.54 °C; in test [2], 0.95 °C; in test [3], -0.04 °C; in test [4], 0.49 °C; in test [5] it was 0.02 °C; in test [6] it was 0.57 °C.
Consider `COc1cc(-c2nn([C@H]3CC[C@H](N4CCN(C(C)=O)CC4)CC3)c3ncnc(N)c23)ccc1NC(=O)c1cc2ccccc2n1C`, for which the ΔTm in test [1] came to 14.2 °C; in test [2] it was 1.13 °C; in test [3], 21 °C; in test [4], 0 °C; in test [5] it was 3.54 °C; in test [6], 8.28 °C.
Turning to `C=CC[C@@H]1/C=C(\C)C[C@H](C)C[C@H](OC)[C@H]2O[C@@](O)(C(=O)C(=O)N3CCCC[C@H]3C(=O)O[C@H](/C(C)=C/[C@@H]3CC[C@@H](O)[C@H](OC)C3)[C@H](C)[C@@H](O)CC1=O)[C@H](C)C[C@@H]2OC`, the ΔTm in test [1] is -0.14 °C; in test [2], -0.14 °C; in test [3], -0.31 °C; in test [4], 0.01 °C; in test [5] it was -1.81 °C; in test [6], -0.2 °C.
On to `c1ccc2c(c1)SCc1c-2[nH]c2ccccc12`, for which the ΔTm in test [1] is -6.18 °C; in test [2], -4.12 °C; in test [3], -0.03 °C; in test [4], 1.83 °C; in test [5] it was 0.46 °C; in test [6], -4.16 °C.
`O=C(O)CCCc1cc2cc(Cl)ccc2n1S(=O)(=O)c1ccc2ncsc2c1`: the ΔTm is 0.34 °C in test [1]; 0.24 °C in test [2]; 1.03 °C in test [3]; -2.46 °C in test [4]; 0.26 °C in test [5]; -0.83 °C in test [6].
